Experimental findings from PubChem BioAssay AID602449 (Sanford-Burnham Center for Chemical Genomics, 2012) are described below.

The whole screen tested about 360,000 compounds, of which about 5,000 (1.4%) were called active.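 The calls were made as follows: active = inhibition of 50% or more, scaled per plate between neutral and stimulator controls; inactive = the rest.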 For the sample, actives were picked, then their nearest neighbours and some compounds at random.

This test can be described thus: mitochondrial permeability transition pore inhibitors, primary screen, biochemical, isolated mouse mitochondria, absorbance (AID 602449).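 Also: 0% = DMSO wells given calcium and 100% = 1 mM EGTA wells.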 The note with it: Ca2+ swelling absorbance, 30 min, at 10 µM, active compounds read high.
On to `COc1cc(CNCc2ccc(OC)c3ccccc23)cc(OC)c1OC`, for which the inhibition (in general, the relative decrease from the control value, in per cent) is 90.9% (active).
In the case of `Cc1ccc(NC(=O)C(=O)NCC2CCN(C(=O)c3cccc([N+](=O)[O-])c3)CC2)cc1`, the inhibition was -2.2% (inactive).
Then `CCCc1nc(N)nc2c1C(=O)CC(C)(C)C2`, with -2.5% (inactive); and `Cc1ccc(C(=O)N2CCN(C3CCCCC3)CC2)s1`, with -0.6% (inactive); and `Cc1ccc(Oc2cc(NC(=O)CCCn3nc(C)c([N+](=O)[O-])c3C)cc([N+](=O)[O-])c2)cc1`, with 40.9% (inactive).
Then `Cc1cc(C)cc(NC(=S)NCc2ccc(F)cc2)c1`, with 50.1% (active); and `CCOC(=O)c1cc(=O)c2ccc(OCc3ccccc3)cc2o1`, with 0.1% (inactive).
Next, `C=CCNC(=O)CCCC(=O)NCC=C`: 1.2% (inactive).
With `CNS(=O)(=O)c1ccc(C(=O)NCC(=O)NCCc2ccc3c(c2)OCCO3)cc1`, the inhibition was -1.7% (inactive).
Next, `CCC(C)NC(=O)CN(C1CCCCC1)S(C)(=O)=O` (centres undefined): -1.2% (inactive); `O=C1CCC(C(=O)N2CCCCO2)CN1Cc1cccc(C(F)(F)F)c1` (centres undefined): 0.5% (inactive).
Next, `Cn1c(N2CCOCC2)c(C=O)c2ccccc21`: -0.1% (inactive); `C#CCCCc1nc2ccccc2c(=O)n1N`: 5.8% (inactive); `CC1=C(C/C=C(\C)CCCC(C)CCCC(C)CCCC(C)C)C(=O)c2ccccc2C1=O` (centres undefined): -2.2% (inactive).
Then `CN1CCC[C@@H]1CCO[C@](C)(c1ccccc1)c1ccc(Cl)cc1`, with 78% (active); and `COC(=O)c1ccc(CNC(=O)C2CCC(=O)N(Cc3cccc(F)c3)C2)cc1` (centres undefined), with -0.2% (inactive).
In the case of `CCN(CC)CCCN1C(=O)C(=O)/C(=C(/O)c2c(C)nc3ccccn23)C1c1ccc(C)o1` (centres undefined), the inhibition was 1.3% (inactive).
As to `O=C(NCCCn1ccnc1)C(=O)c1cn(CC(=O)N2CCCCCC2)c2ccccc12`, the inhibition was 0% (inactive).
Regarding `CC1CC(C)CN(CCOc2cccc3ccccc23)C1` (centres undefined), the inhibition was -1.7% (inactive).
Next, `C=CCN(CC=C)S(=O)(=O)c1ccc(C(=O)Nc2nc3c(s2)CCc2ccccc2-3)cc1`: -1.2% (inactive); `O=C(Nc1ccccc1F)C1C2C=CC3(O2)C1C(=O)N(c1cccnc1)C3C(=O)NC1CCCCC1` (centres undefined): 1.6% (inactive).
Then `CC(=O)Nc1cc(-c2ccccc2N(C)C)cn2c(-c3ccc(F)c(Cl)c3)cnc12`, with 0.4% (inactive).
Then `O=C(Nc1nnc(CCN2CCCCC2)s1)c1cccc(Cl)c1`, with -0.1% (inactive); and `Cc1ccc(NC(=O)Nc2cc(-c3ccccc3)nn2C)cc1Cl`, with 83.1% (active).
Consider `Cc1ccc(OCC(=O)N2CCN(S(=O)(=O)c3ccc(Cl)s3)CC2)cc1C`, for which the inhibition is 2.3% (inactive).
As to `COc1cc(OC)cc(C(=O)Nc2nnc(SCC(=O)NCC3CCCO3)s2)c1` (centres undefined), the inhibition is -0.7% (inactive).
Next, `Fc1cc(F)c2nc(Nc3nc4c(F)cccc4s3)sc2c1`: 94.3% (active); `O=C(O)c1cc(S(=O)(=O)NC2CCCc3ccccc32)ccc1O` (centres undefined): 0.3% (inactive).
Then `COc1cc(C(C(=O)NC2CCCC2)N(C(=O)c2ccco2)c2ccccc2C(C)=O)cc(OC)c1OC` (centres undefined), with -1.2% (inactive); and `CC(=O)N(CC1CCCO1)C1(C(=O)NC2CCCC2)CCCCC1` (centres undefined), with 1.8% (inactive); and `Cc1ccc(-n2c(C)cc(C(=O)CSc3nnc4ccccn34)c2C)cc1`, with 5% (inactive).
Then `Cc1nnc(SC(C(=O)Nc2cc(Cl)cc(Cl)c2)c2ccccc2)[nH]c1=O` (centres undefined), with 86.4% (active); and `CCCCC(=O)N(C)c1c(CC)nc2c(OCc3ccc(Cl)cc3Cl)cccn12`, with -1.5% (inactive); and `O=C(CCCN1C(=O)C2C3C=CC(C3)C2C1=O)N1CCN(c2ccccc2)CC1` (centres undefined), with -1.6% (inactive).
Turning to `O=C(CSc1ccccc1)Nc1nnc(/C=C/c2ccccc2)s1`, the inhibition is 2.2% (inactive).
Next, `CCOC(=O)C1CCCN(S(=O)(=O)c2ccc(-n3cnnn3)c(C)c2)C1` (centres undefined): 0.9% (inactive); `O=c1[nH]c(/C=C/c2cccc(Br)c2)nc2ccccc12`: 2.1% (inactive).
Turning to `Cc1ccc(OCCNC(=O)CNC(=O)c2ccc(C)c(C)c2)cc1`, the inhibition was -0.6% (inactive).
Next, `O=C(/C=C(O)/C=C/c1ccc(O)cc1)/C=C/c1ccc(O)cc1`: 75.2% (active); `CCOC(=O)c1ccccc1NC(=O)CSc1nc2c(sc(=S)n2CC)c(=O)[nH]1`: 5.4% (inactive).
With `CCCc1cc(=S)n2c([nH]c3ccccc32)c1C#N`, the inhibition was 94.4% (active).
Next, `CCn1c(NC(=O)c2ccccc2)c(-c2cccs2)c(=O)c2ccccc21`: 1.4% (inactive); `Cc1ccc(C)c(S(=O)(=O)N2CCN(CC(=O)Nc3ccc([N+](=O)[O-])cc3)CC2)c1`: 7.1% (inactive).
Next, `CCOC(=O)N1CCN(C(=O)C2CCN(S(=O)(=O)c3cc(Cl)ccc3OCC)CC2)CC1`: -0.2% (inactive); `COc1ccc(NC(=O)c2sc(=O)n(Cc3ccc(S(=O)(=O)N(C)C)cc3)c2C)cc1`: -1.7% (inactive); `COc1cc(C(=O)Nc2oc(-c3ccccc3)c(-c3ccccc3)c2C#N)cc(OC)c1OC`: 61.1% (active).
Next, `Clc1ccc(-c2cc(-c3ccccn3)on2)c(Cl)c1`: 2.1% (inactive).
With `Cc1cc([N+](=O)[O-])ccc1NCc1cccc([N+](=O)[O-])c1`, the inhibition was 6.8% (inactive).
Then `O=C(NNC(=O)c1csc(-c2cccnc2)n1)Nc1ccc(Cl)cc1`, with 56.5% (active); and `CC(C)CC(=O)Nc1ccc(Cc2ccncc2)cc1`, with 1.5% (inactive); and `CC(=O)N1CCC(C(=O)Nc2nc(-c3ccccc3)ns2)CC1`, with -2% (inactive).
Regarding `Cc1noc(C)c1COC(=O)c1cc2ccccc2cc1O`, the inhibition is 1% (inactive).
Take `Oc1c(Cl)cc(Cl)c(Cl)c1Cc1c(O)c(Cl)cc(Cl)c1Cl`: the inhibition was 80.8% (active).
For `CN[C@H](C(=O)NC[C@H]1O[C@@H](n2cnc3c(N)ncnc32)[C@H](O)[C@@H]1O)[C@@H](C)OCc1ccccc1`, the inhibition was -0.1% (inactive).
Then `COc1ccc(/C=C2\CCCC3C2=NN(C(=O)c2scnc2C)C3c2ccc(OC)cc2)cc1` (centres undefined), with -3.7% (inactive); and `O=C1NC(=O)C2C1C(c1ccc([N+](=O)[O-])cc1)=NN2Cc1ccccc1` (centres undefined), with 0.1% (inactive).
Take `O=S1(=O)CC(NCc2ccccc2)C(Nc2ccc(Cl)cc2)C1` (centres undefined): the inhibition is -0.2% (inactive).
Turning to `N=c1n(CCc2ccccc2)c2ccccc2n1Cc1ccccc1F`, the inhibition is 8.3% (inactive).
Consider `COc1ccc(/C=C/C(=O)c2c(O)cc(OC)cc2OC)cc1`, for which the inhibition is 1.2% (inactive).
